{
  "source": "PubChem BioAssay (EPA / NIEHS)",
  "note": "Calls of active or inactive are those of the source. Rule for the calls: active = hit-call score of the fitted dose curve at least 0.9, where 1 is the maximum; inactive = score below 0.9.",
  "data": [
    {"read-out": "Cyclin Dependent Kinase Inhibitor 1A (CDKN1A), CDKN1A (gene 1026)", "test": "LTEA_HepaRG_CDKN1A: Life Technologies and Expression Analysis (LTEA) Assay for Cyclin Dependent Kinase Inhibitor 1A (CDKN1A) using HepaRG (AID 2283450)", "settings": "mRNA level, 48 h; actives raise or lower the signal", "procedure,_shortened": "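HepaRG, 48 h dosing, 8-pt half-log series from 100 uM top, 0.5% DMSO vehicle, duplicates. Readout: TaqMan qRT-PCR of CDKN1A transcript, housekeeping-normalized (ACTB, GAPDH, POLR2A). Up/down curve fit relative to DMSO.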", "values": [
      {"compound": "Cc1occc(=O)c1O", "outcome": "inactive"},
      {"compound": "CC(=O)OC1CC(C)OC(C)O1", "note": "(stereo not given)", "outcome": "inactive"},
      {"compound": "CCCC[C@H]1CN(CC2CCOCC2)C(=O)OC12CCN(C1(C)CCN(C(=O)c3c(C)ncnc3C)CC1)CC2", "outcome": "inactive"},
      {"compound": "O=C(N[C@@H](c1ccccc1)[C@@H]1CCCCN1)c1cccc(C(F)(F)F)c1Cl", "outcome": "inactive"},
      {"compound": "CC(C)NCC(O)c1ccc(O)c(O)c1", "note": "(stereo not given)", "AC50": "0.148 µM (active)"},
      {"compound": "C#CC(O)C(CC)CCCC", "note": "(stereo not given)", "outcome": "inactive"},
      {"compound": "CC(COCC(C)OC(=O)c1ccccc1)OC(=O)c1ccccc1", "note": "(stereo not given)", "outcome": "inactive"},
      {"compound": "NC1CCCCC1", "outcome": "inactive"},
      {"compound": "O=C(O)CC(O)(CC(=O)O)C(=O)O", "outcome": "inactive"},
      {"compound": "COC(=O)CCC(=O)OC", "outcome": "inactive"},
      {"compound": "CC(N)=O", "outcome": "inactive"},
      {"compound": "O=C(O)c1cccnc1", "outcome": "inactive"},
      {"compound": "CCCC(=O)O", "outcome": "inactive"},
      {"compound": "CCc1cc(C2=C(C(=O)O)N(c3ccccc3C(F)(F)F)S(=O)(=O)c3ccccc32)cc2c1OCO2", "outcome": "inactive"},
      {"compound": "COC(=O)[C@H]1[C@H]2C[C@@H]3c4[nH]c5cc(OC)ccc5c4CCN3C[C@H]2C[C@@H](OC(=O)c2cc(OC)c(OC)c(OC)c2)[C@@H]1OC", "outcome": "inactive"},
      {"compound": "O=NO", "outcome": "inactive"},
      {"compound": "CCOCCOCCO", "outcome": "inactive"},
      {"compound": "CS(=O)(=O)c1ccc([C@@H](C[C@H]2CCC(=O)C2)C(=O)Nc2cnccn2)cc1Cl", "outcome": "inactive"},
      {"compound": "OCC(CO)n1cnc(-c2ccc(F)cc2)c1-c1ccnc(Oc2ccccc2)n1", "outcome": "inactive"},
      {"compound": "O=C(NS(=O)(=O)/C=C/c1cccs1)c1ccc(F)cc1Br", "outcome": "inactive"},
      {"compound": "CC(C)(C)c1ccccc1", "outcome": "inactive"},
      {"compound": "Cc1ccc(-c2cc(C(F)(F)F)nn2-c2ccc(S(N)(=O)=O)cc2)cc1", "outcome": "inactive"},
      {"compound": "CN(C)CCCN1c2ccccc2Sc2ccc(Cl)cc21", "AC50": "50 µM (active)"},
      {"compound": "O=C1O[C@H]([C@H](O)CO)C(O)=C1O", "outcome": "inactive"},
      {"compound": "CN(C)CCCN(C)CCCN(C)C", "outcome": "inactive"},
      {"compound": "CO[C@@H]1COCC[C@@H]1N[C@@H]1CC[C@@](C(=O)N2CCc3ncc(C(F)(F)F)cc3C2)(C(C)C)C1", "outcome": "inactive"},
      {"compound": "CC(=O)O", "outcome": "inactive"},
      {"compound": "CCCCC(CC)COC(=O)CCCCCCCC(=O)OCC(CC)CCCC", "note": "(stereo not given)", "outcome": "inactive"},
      {"compound": "NC=O", "outcome": "inactive"},
      {"compound": "O=C(O)c1[nH]n(-c2ccc(S(=O)(=O)O)cc2)c(=O)c1N=Nc1ccc(S(=O)(=O)O)cc1", "outcome": "inactive"}
    ]},
    {"read-out": "Cyclin D1 (CCND1), CCND1 (gene 595)", "test": "LTEA_HepaRG_CCND1: Life Technologies and Expression Analysis (LTEA) Assay for Cyclin D1 (CCND1) using HepaRG (AID 2283451);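 for AC50: differentiated human HepaRG liver cells in serum-free induction medium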", "settings": "mRNA level, 48 h; actives raise or lower the signal", "procedure,_shortened": "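qRT-PCR (Fluidigm 96.96 array) read-out of transcript level, housekeeping-normalized (ACTB/GAPDH/POLR2A). HepaRG cells, 48 h chemical exposure, 8-point half-log series from 100 uM, 0.5% DMSO vehicle; gain or loss relative to DMSO baseline.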", "values": [
      {"compound": "Cc1occc(=O)c1O", "outcome": "inactive"},
      {"compound": "CC(=O)OC1CC(C)OC(C)O1", "note": "(stereo not given)", "outcome": "inactive"},
      {"compound": "CCCC[C@H]1CN(CC2CCOCC2)C(=O)OC12CCN(C1(C)CCN(C(=O)c3c(C)ncnc3C)CC1)CC2", "outcome": "inactive"},
      {"compound": "O=C(N[C@@H](c1ccccc1)[C@@H]1CCCCN1)c1cccc(C(F)(F)F)c1Cl", "AC50": "16.6 µM (active)"},
      {"compound": "CC(C)NCC(O)c1ccc(O)c(O)c1", "note": "(stereo not given)", "AC50": "0.141 µM (active)"},
      {"compound": "C#CC(O)C(CC)CCCC", "note": "(stereo not given)", "outcome": "inactive"},
      {"compound": "CC(COCC(C)OC(=O)c1ccccc1)OC(=O)c1ccccc1", "note": "(stereo not given)", "outcome": "inactive"},
      {"compound": "NC1CCCCC1", "outcome": "inactive"},
      {"compound": "O=C(O)CC(O)(CC(=O)O)C(=O)O", "outcome": "inactive"},
      {"compound": "COC(=O)CCC(=O)OC", "outcome": "inactive"},
      {"compound": "CC(N)=O", "outcome": "inactive"},
      {"compound": "O=C(O)c1cccnc1", "outcome": "inactive"},
      {"compound": "CCCC(=O)O", "outcome": "inactive"},
      {"compound": "CCc1cc(C2=C(C(=O)O)N(c3ccccc3C(F)(F)F)S(=O)(=O)c3ccccc32)cc2c1OCO2", "outcome": "inactive"},
      {"compound": "COC(=O)[C@H]1[C@H]2C[C@@H]3c4[nH]c5cc(OC)ccc5c4CCN3C[C@H]2C[C@@H](OC(=O)c2cc(OC)c(OC)c(OC)c2)[C@@H]1OC", "outcome": "inactive"},
      {"compound": "O=NO", "outcome": "inactive"},
      {"compound": "CCOCCOCCO", "outcome": "inactive"},
      {"compound": "CS(=O)(=O)c1ccc([C@@H](C[C@H]2CCC(=O)C2)C(=O)Nc2cnccn2)cc1Cl", "AC50": "1.64 µM (active)"},
      {"compound": "OCC(CO)n1cnc(-c2ccc(F)cc2)c1-c1ccnc(Oc2ccccc2)n1", "AC50": "20.1 µM (active)"},
      {"compound": "O=C(NS(=O)(=O)/C=C/c1cccs1)c1ccc(F)cc1Br", "outcome": "inactive"},
      {"compound": "CC(C)(C)c1ccccc1", "outcome": "inactive"},
      {"compound": "Cc1ccc(-c2cc(C(F)(F)F)nn2-c2ccc(S(N)(=O)=O)cc2)cc1", "outcome": "inactive"},
      {"compound": "CN(C)CCCN1c2ccccc2Sc2ccc(Cl)cc21", "AC50": "50 µM (active)"},
      {"compound": "O=C1O[C@H]([C@H](O)CO)C(O)=C1O", "outcome": "inactive"},
      {"compound": "CN(C)CCCN(C)CCCN(C)C", "outcome": "inactive"},
      {"compound": "CO[C@@H]1COCC[C@@H]1N[C@@H]1CC[C@@](C(=O)N2CCc3ncc(C(F)(F)F)cc3C2)(C(C)C)C1", "outcome": "inactive"},
      {"compound": "CC(=O)O", "outcome": "inactive"},
      {"compound": "CCCCC(CC)COC(=O)CCCCCCCC(=O)OCC(CC)CCCC", "note": "(stereo not given)", "outcome": "inactive"},
      {"compound": "NC=O", "outcome": "inactive"},
      {"compound": "O=C(O)c1[nH]n(-c2ccc(S(=O)(=O)O)cc2)c(=O)c1N=Nc1ccc(S(=O)(=O)O)cc1", "outcome": "inactive"}
    ]},
    {"read-out": "catalase (CAT), CAT (gene 847)", "test": "LTEA_HepaRG_CAT: Life Technologies and Expression Analysis (LTEA) Assay for catalase (CAT) using HepaRG (AID 2283452)", "settings": "mRNA level, 48 h; actives raise or lower the signal", "procedure,_shortened": "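Expression of CAT was quantified by TaqMan qRT-PCR with ACTB/GAPDH/POLR2A normalization after 48 h chemical exposure of HepaRG. Eight-point half-log series, top 100 uM, in 0.5% DMSO; gain or loss fitted against vehicle.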", "values": [
      {"compound": "Cc1occc(=O)c1O", "outcome": "inactive"},
      {"compound": "CC(=O)OC1CC(C)OC(C)O1", "note": "(stereo not given)", "outcome": "inactive"},
      {"compound": "CCCC[C@H]1CN(CC2CCOCC2)C(=O)OC12CCN(C1(C)CCN(C(=O)c3c(C)ncnc3C)CC1)CC2", "outcome": "inactive"},
      {"compound": "O=C(N[C@@H](c1ccccc1)[C@@H]1CCCCN1)c1cccc(C(F)(F)F)c1Cl", "AC50": "56.7 µM (active)"},
      {"compound": "CC(C)NCC(O)c1ccc(O)c(O)c1", "note": "(stereo not given)", "AC50": "0.2 µM (active)"},
      {"compound": "C#CC(O)C(CC)CCCC", "note": "(stereo not given)", "outcome": "inactive"},
      {"compound": "CC(COCC(C)OC(=O)c1ccccc1)OC(=O)c1ccccc1", "note": "(stereo not given)", "outcome": "inactive"},
      {"compound": "NC1CCCCC1", "outcome": "inactive"},
      {"compound": "O=C(O)CC(O)(CC(=O)O)C(=O)O", "outcome": "inactive"},
      {"compound": "COC(=O)CCC(=O)OC", "outcome": "inactive"},
      {"compound": "CC(N)=O", "outcome": "inactive"},
      {"compound": "O=C(O)c1cccnc1", "outcome": "inactive"},
      {"compound": "CCCC(=O)O", "outcome": "inactive"},
      {"compound": "CCc1cc(C2=C(C(=O)O)N(c3ccccc3C(F)(F)F)S(=O)(=O)c3ccccc32)cc2c1OCO2", "AC50": "50 µM (active)"},
      {"compound": "COC(=O)[C@H]1[C@H]2C[C@@H]3c4[nH]c5cc(OC)ccc5c4CCN3C[C@H]2C[C@@H](OC(=O)c2cc(OC)c(OC)c(OC)c2)[C@@H]1OC", "AC50": "42.2 µM (active)"},
      {"compound": "O=NO", "outcome": "inactive"},
      {"compound": "CCOCCOCCO", "outcome": "inactive"},
      {"compound": "CS(=O)(=O)c1ccc([C@@H](C[C@H]2CCC(=O)C2)C(=O)Nc2cnccn2)cc1Cl", "outcome": "inactive"},
      {"compound": "OCC(CO)n1cnc(-c2ccc(F)cc2)c1-c1ccnc(Oc2ccccc2)n1", "outcome": "inactive"},
      {"compound": "O=C(NS(=O)(=O)/C=C/c1cccs1)c1ccc(F)cc1Br", "outcome": "inactive"},
      {"compound": "CC(C)(C)c1ccccc1", "outcome": "inactive"},
      {"compound": "Cc1ccc(-c2cc(C(F)(F)F)nn2-c2ccc(S(N)(=O)=O)cc2)cc1", "AC50": "83.6 µM (active)"},
      {"compound": "CN(C)CCCN1c2ccccc2Sc2ccc(Cl)cc21", "AC50": "50 µM (active)"},
      {"compound": "O=C1O[C@H]([C@H](O)CO)C(O)=C1O", "outcome": "inactive"},
      {"compound": "CN(C)CCCN(C)CCCN(C)C", "outcome": "inactive"},
      {"compound": "CO[C@@H]1COCC[C@@H]1N[C@@H]1CC[C@@](C(=O)N2CCc3ncc(C(F)(F)F)cc3C2)(C(C)C)C1", "outcome": "inactive"},
      {"compound": "CC(=O)O", "outcome": "inactive"},
      {"compound": "CCCCC(CC)COC(=O)CCCCCCCC(=O)OCC(CC)CCCC", "note": "(stereo not given)", "outcome": "inactive"},
      {"compound": "NC=O", "outcome": "inactive"},
      {"compound": "O=C(O)c1[nH]n(-c2ccc(S(=O)(=O)O)cc2)c(=O)c1N=Nc1ccc(S(=O)(=O)O)cc1", "outcome": "inactive"}
    ]}
  ]
}
